We go through 31 sequences from publication PMC12820563, “FoxP3 forms a head-to-head dimer in vivo and stabilizes its multimerization on adjacent microsatellites”.

The full ranking holds about 16,000 sequences; the median of “rpm ratio (pull-down/input)” is about 0.5, and the highest 2% start at about 5.5. For the sample, the highest values were picked, then their nearest neighbours and some sequences at random.

For the experiment, the target named is T1, MBP-FoxP3dN (Mus musculus, UniProt Q99JB6 188-423).
T1 sequence: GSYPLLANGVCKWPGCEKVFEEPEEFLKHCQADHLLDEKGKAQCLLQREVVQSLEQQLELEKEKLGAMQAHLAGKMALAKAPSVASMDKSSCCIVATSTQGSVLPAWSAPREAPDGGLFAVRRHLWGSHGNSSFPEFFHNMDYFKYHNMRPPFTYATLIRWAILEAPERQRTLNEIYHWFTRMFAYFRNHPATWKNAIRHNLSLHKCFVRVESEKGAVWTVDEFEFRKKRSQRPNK
The experiment can be described thus: PD-seq (MBP pull-down with sequencing); 20 mM Tris-HCl pH 7.5, 100 mM NaCl, 1.5 mM MgCl2, 0.4 uM protein, 0.1 uM dsDNA library, 30 min, room temperature, amylose pull-down; high values mean tight binding. The conditions noted are these: protein: recombinant; tags: His6-MBP; chain copies: 2; dsDNA, one strand shown. Put shortly:
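The N-terminus-lacking fragment of mouse FoxP3 or FoxP1 carried a His6-MBP tag and was expressed in E. coli. At 0.4 µM it was incubated with 0.1 µM Klenow-filled degenerate double-stranded DNA library for 30 min at room temperature in Tris pH 7.5 buffer with NaCl and MgCl2, and complexes were caught on amylose resin, washed three times, released with proteinase K, PCR-barcoded and Illumina-sequenced. Binding is reads-per-million enrichment of pull-down over input with replicates pooled.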
Regarding “GATGATTGTTCTCCCAGCTGATGAATTCAGCTCATCGAGTAAACAAATTTTCCTAATCTTTCTGTTCAAGCGCCATCTAC”, the binding signal was 0.381 RPM ratio (pull-down/input).

With “GATGATTGTTCTCCCAGCTGATGAATTCCGTGCCTCGAGTAAACAAATTTTCCTAATCTTTCTGTTCAAGCGCCATCTAC”, the binding signal is 0.796 RPM ratio (pull-down/input).

Consider “GATGATTGTTCTCCCAGCTGATGAATTGTATTGTTCGAGTAAACAAATTTTCCTAATCTTTCTGTTCAAGCGCCATCTAC”, for which the binding signal is 6.04 RPM ratio (pull-down/input).

On to “GATGATTGTTCTCCCAGCTGATGAATTATGCATCTCGAGTAAACAAATTTTCCTAATCTTTCTGTTCAAGCGCCATCTAC”, for which the binding signal is 7.47 RPM ratio (pull-down/input).

Turning to “GATGATTGTTCTCCCAGCTGATGAATTCCTCCGTTCGAGTAAACAAATTTTCCTAATCTTTCTGTTCAAGCGCCATCTAC”, the binding signal was 0.255 RPM ratio (pull-down/input).

In the case of “GATGATTGTTCTCCCAGCTGATGAATTTTGGTCGTCGAGTAAACAAATTTTCCTAATCTTTCTGTTCAAGCGCCATCTAC”, the binding signal was 0.496 RPM ratio (pull-down/input).

Turning to “GATGATTGTTCTCCCAGCTGATGAATTACAGCATTCGAGTAAACAAATTTTCCTAATCTTTCTGTTCAAGCGCCATCTAC”, the binding signal is 5.18 RPM ratio (pull-down/input).

As for “GATGATTGTTCTCCCAGCTGATGAATTATAAGATTCGAGTAAACAAATTTTCCTAATCTTTCTGTTCAAGCGCCATCTAC”, the binding signal is 0.351 RPM ratio (pull-down/input).

As for “GATGATTGTTCTCCCAGCTGATGAATTATTGTTATCGAGTAAACAAATTTTCCTAATCTTTCTGTTCAAGCGCCATCTAC”, the binding signal was 3.55 RPM ratio (pull-down/input).

“GATGATTGTTCTCCCAGCTGATGAATTGTTCGACTCGAGTAAACAAATTTTCCTAATCTTTCTGTTCAAGCGCCATCTAC”: the binding signal was 0.414 RPM ratio (pull-down/input).

Take “GATGATTGTTCTCCCAGCTGATGAATTTCCGGTATCGAGTAAACAAATTTTCCTAATCTTTCTGTTCAAGCGCCATCTAC”: the binding signal was 0.44 RPM ratio (pull-down/input).

With “GATGATTGTTCTCCCAGCTGATGAATTCATAGGCTCGAGTAAACAAATTTTCCTAATCTTTCTGTTCAAGCGCCATCTAC”, the binding signal was 0.321 RPM ratio (pull-down/input).

Consider “GATGATTGTTCTCCCAGCTGATGAATTCTGTGCATCGAGTAAACAAATTTTCCTAATCTTTCTGTTCAAGCGCCATCTAC”, for which the binding signal is 1.52 RPM ratio (pull-down/input).

Take “GATGATTGTTCTCCCAGCTGATGAATTGTTCGCCTCGAGTAAACAAATTTTCCTAATCTTTCTGTTCAAGCGCCATCTAC”: the binding signal is 0.653 RPM ratio (pull-down/input).

As for “GATGATTGTTCTCCCAGCTGATGAATTAAGTCGCTCGAGTAAACAAATTTTCCTAATCTTTCTGTTCAAGCGCCATCTAC”, the binding signal was 0.441 RPM ratio (pull-down/input).

On to “GATGATTGTTCTCCCAGCTGATGAATTAGGATGTTCGAGTAAACAAATTTTCCTAATCTTTCTGTTCAAGCGCCATCTAC”, for which the binding signal was 0.82 RPM ratio (pull-down/input).

Consider “GATGATTGTTCTCCCAGCTGATGAATTAGAGATGTCGAGTAAACAAATTTTCCTAATCTTTCTGTTCAAGCGCCATCTAC”, for which the binding signal was 0.424 RPM ratio (pull-down/input).

Consider “GATGATTGTTCTCCCAGCTGATGAATTCTTCGCATCGAGTAAACAAATTTTCCTAATCTTTCTGTTCAAGCGCCATCTAC”, for which the binding signal was 0.708 RPM ratio (pull-down/input).

Take “GATGATTGTTCTCCCAGCTGATGAATTGGATGGCTCGAGTAAACAAATTTTCCTAATCTTTCTGTTCAAGCGCCATCTAC”: the binding signal was 0.46 RPM ratio (pull-down/input).

Regarding “GATGATTGTTCTCCCAGCTGATGAATTCTGTGTATCGAGTAAACAAATTTTCCTAATCTTTCTGTTCAAGCGCCATCTAC”, the binding signal was 5.85 RPM ratio (pull-down/input).

As for “GATGATTGTTCTCCCAGCTGATGAATTACCCTGATCGAGTAAACAAATTTTCCTAATCTTTCTGTTCAAGCGCCATCTAC”, the binding signal is 0.253 RPM ratio (pull-down/input).

With “GATGATTGTTCTCCCAGCTGATGAATTGTGTCCTTCGAGTAAACAAATTTTCCTAATCTTTCTGTTCAAGCGCCATCTAC”, the binding signal was 1.89 RPM ratio (pull-down/input).

For “GATGATTGTTCTCCCAGCTGATGAATTGCTGTTATCGAGTAAACAAATTTTCCTAATCTTTCTGTTCAAGCGCCATCTAC”, the binding signal was 2.06 RPM ratio (pull-down/input).

Regarding “GATGATTGTTCTCCCAGCTGATGAATTGGACGACTCGAGTAAACAAATTTTCCTAATCTTTCTGTTCAAGCGCCATCTAC”, the binding signal is 0.259 RPM ratio (pull-down/input).

On to “GATGATTGTTCTCCCAGCTGATGAATTTCATAACTCGAGTAAACAAATTTTCCTAATCTTTCTGTTCAAGCGCCATCTAC”, for which the binding signal was 0.332 RPM ratio (pull-down/input).

For the sequence “GATGATTGTTCTCCCAGCTGATGAATTTTTTTGATCGAGTAAACAAATTTTCCTAATCTTTCTGTTCAAGCGCCATCTAC”, the binding signal was 0.23 RPM ratio (pull-down/input).

Regarding “GATGATTGTTCTCCCAGCTGATGAATTTGTGCATTCGAGTAAACAAATTTTCCTAATCTTTCTGTTCAAGCGCCATCTAC”, the binding signal was 7.63 RPM ratio (pull-down/input).

Regarding “GATGATTGTTCTCCCAGCTGATGAATTGAGCTGGTCGAGTAAACAAATTTTCCTAATCTTTCTGTTCAAGCGCCATCTAC”, the binding signal was 0.419 RPM ratio (pull-down/input).

As to “GATGATTGTTCTCCCAGCTGATGAATTTGTGCCTTCGAGTAAACAAATTTTCCTAATCTTTCTGTTCAAGCGCCATCTAC”, the binding signal was 4.02 RPM ratio (pull-down/input).

As for “GATGATTGTTCTCCCAGCTGATGAATTAGCATTTTCGAGTAAACAAATTTTCCTAATCTTTCTGTTCAAGCGCCATCTAC”, the binding signal is 4 RPM ratio (pull-down/input).

For “GATGATTGTTCTCCCAGCTGATGAATTTGCTTATTCGAGTAAACAAATTTTCCTAATCTTTCTGTTCAAGCGCCATCTAC”, the binding signal is 6.84 RPM ratio (pull-down/input).
